# In PubChem BioAssay (NCATS):
# Inconclusive results are not listed. A call without a number means that no potency is given here. The source made the active and inactive calls. The call rests on the fitted dose curve; in most records, active means well fitted curve in the direction sought with a large enough effect; inconclusive means small, poorly fitted or top-dose-only effect, or another doubt; inactive means no such curve, though single readings can be large; an effect the other way counts as inactive or inconclusive.
# Molecular target: Calcium and integrin-binding protein 1 (Homo sapiens) (UniProt Q99828)
# Test: Primary qHTS for Identification of Calcium Integrin Binding Protein 1 (CIB1) Competitor (AID 1508620);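 further: GST tagged CIB1 binding a fluorescein labelled alphaIIb integrin peptide tracer; top concentration of the series differs between compounds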
# Settings: CIB1-GST / FITC-alphaIIb peptide fluorescence polarization; series mostly up to 114 µM
# Summary of the method: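 CIB1-GST (1 uM final) and compound incubated 15 min at room temperature before adding FITC-alphaIIb peptide tracer (100 nM final). Competition for binding read by fluorescence polarization (ex 480, em 540) after another 15 min at room temperature.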
# Sequence of Calcium and integrin-binding protein 1 (Homo sapiens) (Q99828 whole entry, looked up): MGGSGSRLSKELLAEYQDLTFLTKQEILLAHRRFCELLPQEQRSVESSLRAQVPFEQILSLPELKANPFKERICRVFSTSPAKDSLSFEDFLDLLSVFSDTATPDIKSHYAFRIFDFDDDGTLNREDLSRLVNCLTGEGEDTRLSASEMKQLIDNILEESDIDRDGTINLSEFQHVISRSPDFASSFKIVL
row,SMILES,Potency
1,CC(=O)Nc1c(I)cc(I)c(C(=O)O)c1I,inactive
2,CCCCCCCCCCCCCCCCCC(=O)OCC(O)CO (configuration not stated),inactive
3,Cc1onc(-c2c(Cl)cccc2Cl)c1C(=O)N[C@@H]1C(=O)N2[C@@H]1SC(C)(C)[C@@H]2C(=O)O,inactive
4,C/C=C(/C(=C/C)c1ccc(O)cc1)c1ccc(O)cc1,inactive
5,Cc1c(C(N)=O)cc([N+](=O)[O-])cc1[N+](=O)[O-],inactive
6,CN(C)CC/C=C1/c2ccccc2COc2ccc(CC(=O)O)cc21,inactive
7,CCC(=O)c1c(O)cc(O)cc1O,inactive
8,CC(CCc1ccccc1)NCC(O)c1ccc(O)c(C(N)=O)c1 (configuration not stated),inactive
9,CN(C)/N=N/c1nc[nH]c1C(N)=O,inactive
10,CN1[C@@H]2CC[C@H]1CC(OC(=O)c1c[nH]c3ccccc13)C2 (some centres not stated),inactive

# System: not listed separately
# Test: Counterscreen qHTS for small molecule stabilizers of the endoplasmic reticulum resident proteome: GLuc-NoTag assay (AID 1508627)
# Settings: Gaussia luciferase NoTag secretion counterscreen, luminescence, thapsigargin 100 nM for final 4 h; series mostly up to 76.4 µM
# Summary of the method: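 Counterscreen line: SH-SY5Y-GLuc-NoTag cells, treated with compound 19 hr before a 4 hr, 100 nM thapsigargin calcium depletion. Secreted Gaussia luciferase in the medium was measured by luminescence after coelenterazine was added (0.07x final), with cells unlysed.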
row,SMILES,outcome
1,CCCCCCCCCCCCCCCCCC(=O)OCC(O)CO (configuration not stated),inactive
2,O=C(Nc1ccc(Oc2ccc(Cl)cc2)c(Cl)c1)c1cc(I)cc(I)c1O,inactive
3,CN1C2CCC1CC(OC(=O)c1c[nH]c3ccccc13)C2 (configuration not stated),inactive
4,CN1[C@@H]2CC[C@H]1CC(OC(=O)c1c[nH]c3ccccc13)C2 (some centres not stated),inactive

# System: not listed separately
# Test: Confirmatory qHTS for small molecule stabilizers of the endoplasmic reticulum resident proteome: Secreted ER Calcium Modulated Protein (SERCaMP) assay (AID 1508628); further: nearly all actives have a fitted effect of over 40% in size
# Settings: SERCaMP secreted luciferase ER calcium/proteostasis reporter; series mostly up to 76.3 µM
# Summary of the method: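 Reporter secretion upon ER calcium depletion (100 nM thapsigargin, 4 h, 37C) is measured as medium luminescence with coelenterazine, after 16 h compound pretreatment of SH-SY5Y-GLuc-SERCaMP cells; primary at three concentrations up to 38.3 uM, follow-up at 11 (up to 76.6 uM).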
row,SMILES,Potency
1,CCCCCCCCCCCCCCCCCC(=O)OCC(O)CO (configuration not stated),inactive
2,C[C@@H]1CN(CCCn2c3ccccc3c3ccccc32)C[C@H](C)N1,inactive
3,CN1[C@@H]2CC[C@H]1CC(OC(=O)c1c[nH]c3ccccc13)C2 (some centres not stated),inactive
